Results reported in the supplement of paper PMC10849652.
About 8,800 targets were measured; listed, in parts, are those with a hit and a random draw of the rest. About 0.5% of all pairs of compound and target were hits. Unmarked numbers belong to inactive results.

Columns and labels:
Experiment in all cases: log2 fold change, soluble protein after heating vs DMSO (PISA); higher = thermal stabilisation; K562 lysate, 10 uM; active = over 0.2 and 3.5 SD of the protein, either way, in both replicates (recomputed)
nilotinib = compound: Cc1cn(-c2cc(NC(=O)c3ccc(C)c(Nc4nccc(-c5cccnc5)n4)c3)cc(C(F)(F)F)c2)cn1 [nilotinib]
Procedure, shortened: (§1)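 Values give the log-two fold change in thermal stability against solvent controls, from duplicates. Crude K562 extract at 1 mg/mL protein, made by dounce homogenisation in PBS pH 7.4 with 1 mM MgCl2, was treated with 10 μM compound for 30 min. After 3 min heating across 48°C-58°C, aliquots were pooled, adjusted to 0.5% NP-40 at 4°C and centrifuged at 21,000xg for 90 min. The supernatant was measured by TMTpro 16plex LC-MS/MS with channel sums equalised.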

[1] = compound: Cc1nc(Nc2n[nH]c3c2CN(C(=O)N[C@H](CN(C)C)c2ccccc2)C3(C)C)c2sccc2n1
Procedure, shortened: as §1

dasatinib = compound: Cc1nc(Nc2ncc(C(=O)Nc3c(C)cccc3Cl)s2)cc(N2CCN(CCO)CC2)n1 [dasatinib]
Procedure, shortened: as §1

[2] = compound: Cc1ncc(-c2ccnc(Nc3ccc(S(C)(=O)=O)cc3)n2)n1C(C)C
Procedure, shortened: as §1

[3] = compound: Cn1cc(-c2ccc3c(c2)CCN3C(=O)Cc2cccc(C(F)(F)F)c2)c2c(N)ncnc21
Procedure, shortened: as §1

quisinostat = compound: Cn1cc(CNCC2CCN(c3ncc(C(=O)NO)cn3)CC2)c2ccccc21 [quisinostat]
Procedure, shortened: as §1

tipifarnib = compound: Cn1cncc1[C@@](N)(c1ccc(Cl)cc1)c1ccc2c(c1)c(-c1cccc(Cl)c1)cc(=O)n2C [tipifarnib]
Procedure, shortened: as §1

[4] = compound: NC(=O)Nc1cc(-c2cccc(F)c2)sc1C(=O)N[C@H]1CCCNC1
Procedure, shortened: as §1

[5] = compound: NC(=O)c1cnc(N[C@@H]2CCCC[C@@H]2N)nc1Nc1cccc(-n2nccn2)c1
Procedure, shortened: as §1

[6] = compound: NC1(c2ccc(-c3nc4ccn5c(=O)[nH]nc5c4cc3-c3ccccc3)cc2)CCC1
Procedure, shortened: as §1

[7] = compound: NCC(=O)Nc1ccc(-n2nc(C(F)(F)F)cc2-c2ccc3c(ccc4ccccc43)c2)cc1
Procedure, shortened: as §1

vorinostat = compound: O=C(CCCCCCC(=O)Nc1ccccc1)NO [vorinostat]
Procedure, shortened: as §1

silmitasertib = compound: O=C(O)c1ccc2c(c1)nc(Nc1cccc(Cl)c1)c1ccncc12 [silmitasertib]
Procedure, shortened: as §1

[8] = compound: O=C1NC(=O)C(c2cnc3ccccn23)=C1c1cn2c3c(cc(F)cc13)CN(C(=O)N1CCCCC1)CC2
Procedure, shortened: as §1

entospletinib = compound: c1cn2cc(-c3ccc4cn[nH]c4c3)nc(Nc3ccc(N4CCOCC4)cc3)c2n1 [entospletinib]
Procedure, shortened: as §1

UniProt Q03013, sequence (Q03013 whole entry, looked up): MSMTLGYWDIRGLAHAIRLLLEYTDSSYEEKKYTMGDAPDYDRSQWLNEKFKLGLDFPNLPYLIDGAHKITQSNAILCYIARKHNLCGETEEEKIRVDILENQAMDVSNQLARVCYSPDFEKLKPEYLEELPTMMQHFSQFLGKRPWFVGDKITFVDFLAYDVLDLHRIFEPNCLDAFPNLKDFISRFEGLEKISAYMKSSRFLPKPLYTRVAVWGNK
UniProt P51617, sequence (P51617 whole entry, looked up): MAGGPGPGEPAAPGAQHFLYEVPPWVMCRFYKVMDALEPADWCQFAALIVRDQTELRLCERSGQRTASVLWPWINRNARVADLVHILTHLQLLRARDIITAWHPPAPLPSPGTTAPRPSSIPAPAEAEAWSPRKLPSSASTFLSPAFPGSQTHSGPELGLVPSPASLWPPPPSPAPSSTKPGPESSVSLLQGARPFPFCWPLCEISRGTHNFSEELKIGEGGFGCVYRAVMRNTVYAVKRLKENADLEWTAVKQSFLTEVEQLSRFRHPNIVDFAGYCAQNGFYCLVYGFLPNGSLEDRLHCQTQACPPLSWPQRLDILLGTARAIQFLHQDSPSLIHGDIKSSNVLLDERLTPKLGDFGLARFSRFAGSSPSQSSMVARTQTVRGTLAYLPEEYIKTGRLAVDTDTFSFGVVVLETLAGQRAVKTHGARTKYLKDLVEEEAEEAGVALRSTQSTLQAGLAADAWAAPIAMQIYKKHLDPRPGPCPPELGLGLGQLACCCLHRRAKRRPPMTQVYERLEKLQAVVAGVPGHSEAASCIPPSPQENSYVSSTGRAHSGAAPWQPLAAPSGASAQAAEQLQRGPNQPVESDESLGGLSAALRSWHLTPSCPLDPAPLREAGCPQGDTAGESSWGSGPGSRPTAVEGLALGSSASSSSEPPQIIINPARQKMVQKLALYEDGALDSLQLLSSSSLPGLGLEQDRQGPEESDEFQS
UniProt P43250, sequence (P43250 whole entry, looked up): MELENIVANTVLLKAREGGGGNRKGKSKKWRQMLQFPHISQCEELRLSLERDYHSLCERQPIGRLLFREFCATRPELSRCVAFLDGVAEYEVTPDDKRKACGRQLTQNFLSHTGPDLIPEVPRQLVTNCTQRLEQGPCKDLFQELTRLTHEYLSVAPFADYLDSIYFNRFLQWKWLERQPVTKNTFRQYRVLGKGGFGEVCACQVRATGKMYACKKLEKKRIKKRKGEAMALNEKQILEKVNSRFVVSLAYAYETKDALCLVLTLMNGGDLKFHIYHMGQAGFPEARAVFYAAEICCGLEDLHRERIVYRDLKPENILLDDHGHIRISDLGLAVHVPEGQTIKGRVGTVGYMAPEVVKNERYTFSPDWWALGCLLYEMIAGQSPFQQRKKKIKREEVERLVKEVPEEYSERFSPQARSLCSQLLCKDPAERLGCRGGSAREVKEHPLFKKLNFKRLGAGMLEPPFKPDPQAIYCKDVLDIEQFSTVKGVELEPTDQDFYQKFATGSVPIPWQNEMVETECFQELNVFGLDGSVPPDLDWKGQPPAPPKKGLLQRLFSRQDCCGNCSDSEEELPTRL
UniProt Q9H0C8, sequence (Q9H0C8 whole entry, looked up): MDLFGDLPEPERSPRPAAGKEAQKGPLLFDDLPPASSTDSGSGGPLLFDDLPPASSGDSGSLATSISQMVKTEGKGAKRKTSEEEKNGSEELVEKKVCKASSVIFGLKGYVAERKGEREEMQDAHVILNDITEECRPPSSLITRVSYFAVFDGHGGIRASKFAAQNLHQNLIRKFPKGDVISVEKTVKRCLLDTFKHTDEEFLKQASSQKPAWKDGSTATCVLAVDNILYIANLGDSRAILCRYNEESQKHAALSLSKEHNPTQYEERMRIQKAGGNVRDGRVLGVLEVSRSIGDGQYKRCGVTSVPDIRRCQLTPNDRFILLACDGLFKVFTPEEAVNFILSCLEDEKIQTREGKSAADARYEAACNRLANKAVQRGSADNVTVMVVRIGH
UniProt Q13322, sequence (Q13322 whole entry, looked up): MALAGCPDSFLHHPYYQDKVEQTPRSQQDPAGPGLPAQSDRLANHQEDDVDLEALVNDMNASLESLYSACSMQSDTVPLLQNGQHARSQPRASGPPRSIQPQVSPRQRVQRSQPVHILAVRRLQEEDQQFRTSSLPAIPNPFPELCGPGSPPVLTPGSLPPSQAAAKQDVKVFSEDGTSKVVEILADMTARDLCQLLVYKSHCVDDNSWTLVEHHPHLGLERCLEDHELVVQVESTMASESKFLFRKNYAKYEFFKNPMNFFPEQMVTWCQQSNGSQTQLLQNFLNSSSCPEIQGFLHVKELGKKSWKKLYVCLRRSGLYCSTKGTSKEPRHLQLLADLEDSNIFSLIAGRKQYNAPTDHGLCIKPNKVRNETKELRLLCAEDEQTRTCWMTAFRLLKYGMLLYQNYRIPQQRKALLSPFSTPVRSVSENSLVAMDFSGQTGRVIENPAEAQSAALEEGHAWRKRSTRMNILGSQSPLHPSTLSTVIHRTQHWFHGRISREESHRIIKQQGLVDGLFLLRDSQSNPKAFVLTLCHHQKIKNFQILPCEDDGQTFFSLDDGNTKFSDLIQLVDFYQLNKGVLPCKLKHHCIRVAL
UniProt P50747, sequence (P50747 whole entry, looked up): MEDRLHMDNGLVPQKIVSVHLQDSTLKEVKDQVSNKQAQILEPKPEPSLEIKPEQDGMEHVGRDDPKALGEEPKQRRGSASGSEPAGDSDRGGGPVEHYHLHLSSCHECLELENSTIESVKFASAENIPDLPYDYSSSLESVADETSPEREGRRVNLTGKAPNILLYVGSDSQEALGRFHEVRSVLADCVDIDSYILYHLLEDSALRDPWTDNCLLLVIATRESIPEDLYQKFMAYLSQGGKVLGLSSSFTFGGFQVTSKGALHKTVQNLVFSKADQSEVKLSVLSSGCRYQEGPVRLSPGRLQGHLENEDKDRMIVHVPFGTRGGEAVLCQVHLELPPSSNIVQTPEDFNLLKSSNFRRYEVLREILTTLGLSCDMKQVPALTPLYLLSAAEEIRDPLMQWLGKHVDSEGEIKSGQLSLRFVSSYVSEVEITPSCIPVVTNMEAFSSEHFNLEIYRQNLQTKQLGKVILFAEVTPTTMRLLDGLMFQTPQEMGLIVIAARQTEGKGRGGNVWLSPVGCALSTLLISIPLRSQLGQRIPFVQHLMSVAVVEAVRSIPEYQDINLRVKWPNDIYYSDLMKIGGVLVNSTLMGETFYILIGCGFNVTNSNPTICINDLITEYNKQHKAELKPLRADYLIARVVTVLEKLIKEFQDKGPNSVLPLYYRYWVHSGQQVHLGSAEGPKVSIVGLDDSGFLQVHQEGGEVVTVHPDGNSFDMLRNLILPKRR
UniProt Q9NVR2, sequence (Q9NVR2 whole entry, looked up): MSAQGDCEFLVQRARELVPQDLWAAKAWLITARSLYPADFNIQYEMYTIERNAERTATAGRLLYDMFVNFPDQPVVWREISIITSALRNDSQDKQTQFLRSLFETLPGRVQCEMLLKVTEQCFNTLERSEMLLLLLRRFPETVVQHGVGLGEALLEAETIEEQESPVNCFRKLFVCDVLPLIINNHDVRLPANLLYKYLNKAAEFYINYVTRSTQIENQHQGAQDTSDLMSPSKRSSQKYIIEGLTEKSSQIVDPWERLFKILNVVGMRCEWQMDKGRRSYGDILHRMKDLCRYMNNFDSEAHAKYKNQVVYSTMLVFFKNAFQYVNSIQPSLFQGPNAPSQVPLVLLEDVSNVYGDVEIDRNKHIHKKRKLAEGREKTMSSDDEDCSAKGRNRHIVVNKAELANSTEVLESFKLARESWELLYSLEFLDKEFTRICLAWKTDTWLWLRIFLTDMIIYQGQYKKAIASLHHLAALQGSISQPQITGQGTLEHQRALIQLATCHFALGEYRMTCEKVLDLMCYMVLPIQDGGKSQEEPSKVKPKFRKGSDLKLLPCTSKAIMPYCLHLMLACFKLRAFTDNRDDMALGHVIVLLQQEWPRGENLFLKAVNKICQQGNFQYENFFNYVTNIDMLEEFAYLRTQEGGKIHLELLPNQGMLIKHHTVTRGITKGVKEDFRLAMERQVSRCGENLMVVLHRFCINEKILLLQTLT
UniProt O60547, sequence (O60547 whole entry, looked up): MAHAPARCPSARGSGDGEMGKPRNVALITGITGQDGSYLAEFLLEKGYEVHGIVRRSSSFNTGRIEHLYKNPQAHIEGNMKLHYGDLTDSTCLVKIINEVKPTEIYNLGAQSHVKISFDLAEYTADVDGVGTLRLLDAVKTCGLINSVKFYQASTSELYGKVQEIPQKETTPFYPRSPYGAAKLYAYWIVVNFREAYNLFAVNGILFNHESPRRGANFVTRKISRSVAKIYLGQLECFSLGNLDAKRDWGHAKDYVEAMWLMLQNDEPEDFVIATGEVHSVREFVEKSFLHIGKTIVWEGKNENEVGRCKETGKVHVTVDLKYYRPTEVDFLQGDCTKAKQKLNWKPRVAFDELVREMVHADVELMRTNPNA
UniProt Q9BXW7, sequence (Q9BXW7 whole entry, looked up): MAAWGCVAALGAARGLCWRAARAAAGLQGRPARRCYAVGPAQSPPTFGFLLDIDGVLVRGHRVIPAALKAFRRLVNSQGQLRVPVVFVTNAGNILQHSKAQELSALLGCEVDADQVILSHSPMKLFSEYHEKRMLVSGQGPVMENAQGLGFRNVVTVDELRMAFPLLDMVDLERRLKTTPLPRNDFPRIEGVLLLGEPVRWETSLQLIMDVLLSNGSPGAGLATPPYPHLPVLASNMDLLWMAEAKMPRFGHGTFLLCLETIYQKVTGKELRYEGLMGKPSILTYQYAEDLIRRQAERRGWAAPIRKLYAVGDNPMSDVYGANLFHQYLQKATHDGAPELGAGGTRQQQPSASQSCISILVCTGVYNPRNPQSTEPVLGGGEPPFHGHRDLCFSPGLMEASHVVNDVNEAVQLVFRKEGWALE
UniProt P36969, sequence (P36969 whole entry, looked up): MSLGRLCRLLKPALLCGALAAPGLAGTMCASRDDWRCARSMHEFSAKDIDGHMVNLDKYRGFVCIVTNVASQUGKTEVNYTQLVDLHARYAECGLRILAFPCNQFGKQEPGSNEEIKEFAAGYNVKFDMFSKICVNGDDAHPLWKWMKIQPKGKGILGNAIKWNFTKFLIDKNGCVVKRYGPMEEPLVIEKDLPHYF

Target | log2 fold change (nilotinib) | log2 fold change [1] | log2 fold change (dasatinib) | log2 fold change [2] | log2 fold change [3] | log2 fold change (quisinostat) | log2 fold change (tipifarnib) | log2 fold change [4] | log2 fold change [5] | log2 fold change [6] | log2 fold change [7] | log2 fold change (vorinostat) | log2 fold change (silmitasertib) | log2 fold change [8] | log2 fold change (entospletinib)
GUSB (UniProt P08236) | 0.028 | -0.067 | 0.007 | -0.026 | -0.002 | -0.109 | -0.066 | -0.041 | 0.001 | -0.01 | 0.021 | 0.043 | 0.015 | -0.026 | -0.029
ILKAP (UniProt Q9H0C8) | 0.023 | -0.01 | 0.025 | -0.094 | -0.009 | 0.011 | -0.005 | 0.005 | 0.026 | 0.044 | -0.05 | -0.288 (active) | 0.053 | -0.024 | -0.001
GRB10 (UniProt Q13322) | 0.053 | -0.028 | -0.003 | 0.026 | 0.04 | -0.065 | -0.058 | 0.008 | -0.056 | 0.008 | -0.001 | -0.402 (active) | 0.065 | 0.008 | 0.007
IRAK1 (UniProt P51617) | -0.036 | 0.011 | 0.051 | 0.112 | 0.131 | -0.145 | 0.016 | 0.373 (active) | 0.005 | -0.005 | -0.073 | -0.359 (active) | 0.205 | -0.014 | 0.232
HNRNPD isoform 2 (UniProt Q14103) | -0.047 | 0 | -0.02 | 0.009 | -0.05 | 0.139 | 0.029 | -0.025 | 0.015 | -0.008 | 0.018 | 0.155 | 0.009 | 0.063 | -0.006
IARS2 (UniProt Q9NSE4) | 0.016 | -0.007 | -0.021 | 0.026 | 0 | 0.022 | 0.006 | 0.021 | 0.02 | -0.004 | -0.002 | 0.079 | -0.01 | -0.021 | 0.01
ILK (UniProt Q13418) | 0.01 | -0.066 | 0.071 | 0 | 0.014 | -0.076 | -0.001 | 0.097 | -0.022 | -0.036 | -0.047 | -0.343 (active) | 0.086 | 0.019 | 0.096
INTS8 (UniProt Q75QN2) | 0.035 | 0.044 | -0.072 | 0.049 | 0.021 | 0.003 | -0.009 | 0.067 | -0.035 | -0.029 | -0.012 | -0.401 (active) | 0.071 | -0.016 | 0.054
GMDS (UniProt O60547) | -0.023 | 0.05 | -0.043 | -0.03 | -0.013 | -0.041 | 0.029 | 0.038 | -0.005 | -0.029 | 0.027 | -0.309 (active) | 0.041 | -0.016 | 0.032
GIT1 (UniProt Q9Y2X7) | 0.03 | -0.062 | -0.05 | -0.042 | 0.036 | -0.045 | -0.086 | 0.035 | -0.007 | -0.026 | -0.043 | -0.32 (active) | 0.009 | 0.006 | -0.005
GPX4 (UniProt P36969) | -0.011 | -0.001 | 0.01 | 0.039 | -0.024 | -0.012 | -0.009 | 0.02 | -0.011 | 0.011 | -0.007 | -0.306 (active) | 0.017 | -0.023 | 0.037
HLCS (UniProt P50747) | -0.005 | -0.005 | 0.012 | -0.003 | 0.068 | -0.022 | -0.006 | -0.011 | 0.024 | 0.02 | -0.048 | -0.054 | -0.012 | 0.004 | 0.009
GRK6 isoform 2 (UniProt P43250) | -0.024 | 0.094 | 0.023 | 0.005 | -0.014 | -0.043 | 0 | 0.012 | 0.028 | -0.097 | 0.001 | -0.227 | 0.48 (active) | -0.012 | -0.123
HNRNPD isoform 3 (UniProt Q14103) | 0.012 | -0.073 | 0.017 | 0.017 | 0.065 | 0.005 | -0.002 | 0.021 | 0.028 | -0.033 | 0.074 | 0.078 | 0.005 | 0.09 | 0
GSTM4 (UniProt Q03013) | -0.163 | 0.019 | -0.047 | 0.054 | 0.118 | 0.163 | 0.008 | -0.003 | 0.024 | -0.032 | 0.025 | 0.015 | 0.301 (active) | 0.012 | -0.03
HDAC3 (UniProt O15379) | -0.079 | -0.019 | 0.04 | -0.026 | 0.007 | -0.004 | -0.102 | 0.038 | -0.004 | -0.049 | -0.016 | -0.264 (active) | -0.027 | -0.008 | 0
INTS10 (UniProt Q9NVR2) | -0.01 | -0.025 | -0.054 | -0.024 | 0.109 | -0.034 | -0.021 | 0.011 | 0.039 | 0.028 | 0.027 | -0.438 (active) | 0.047 | 0.002 | 0.006
HDHD5 (UniProt Q9BXW7) | 0.157 | -0.081 | 0.023 | -0.052 | -0.042 | -0.026 | -0.008 | 0.028 | -0.014 | -0.036 | 0.018 | -0.249 (active) | 0.043 | -0.002 | -0.059
